# Measured values taken from the supplement of paper PMC3334620.
# Over roughly 33,000 sequences, “E-score (-0.5 to 0.5)” has its median near -0.054; the highest 2% begin near 0.35. Many of the other results were omitted from the sample, so the highest values are more common in it than they were.
# Biological target: T1, Stb5 (UniProt P38699)
# T1 sequence: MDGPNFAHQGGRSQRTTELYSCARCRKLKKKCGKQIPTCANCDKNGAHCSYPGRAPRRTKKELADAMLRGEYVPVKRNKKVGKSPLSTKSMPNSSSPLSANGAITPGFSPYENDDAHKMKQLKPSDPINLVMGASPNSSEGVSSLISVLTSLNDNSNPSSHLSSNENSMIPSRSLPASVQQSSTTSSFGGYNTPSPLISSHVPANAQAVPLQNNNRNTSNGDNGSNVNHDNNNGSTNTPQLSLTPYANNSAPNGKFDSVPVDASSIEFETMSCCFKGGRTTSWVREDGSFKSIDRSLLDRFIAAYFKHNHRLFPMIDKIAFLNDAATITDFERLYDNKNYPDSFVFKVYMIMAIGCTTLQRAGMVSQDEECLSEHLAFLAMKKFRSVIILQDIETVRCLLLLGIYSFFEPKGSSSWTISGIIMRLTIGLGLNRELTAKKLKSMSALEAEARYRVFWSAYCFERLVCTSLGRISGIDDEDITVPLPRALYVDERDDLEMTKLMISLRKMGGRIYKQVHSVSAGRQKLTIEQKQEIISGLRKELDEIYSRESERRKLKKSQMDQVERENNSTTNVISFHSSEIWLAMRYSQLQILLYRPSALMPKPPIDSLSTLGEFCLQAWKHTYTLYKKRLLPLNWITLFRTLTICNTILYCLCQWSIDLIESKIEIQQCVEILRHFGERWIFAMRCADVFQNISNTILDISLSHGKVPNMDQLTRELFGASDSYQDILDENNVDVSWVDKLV
# Assay: PBM E-score (8-mer binding enrichment) (E-score (-0.5 to 0.5)); higher = stronger / more preferred TF binding
# Conditions: protein concentration: 200 nM; construct: GST-full length
# Protocol: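 Universal 'all 10-mer' protein binding microarrays (Agilent AMADID 015681) probed with GST-tagged S. cerevisiae TFs (full-length or DBD) made by in vitro transcription/translation (PURExpress), about 100-200 nM. Bound TF was detected with fluorescent anti-GST. Each ungapped 8-mer (which stands for itself and its reverse complement) is scored by the PBM enrichment score (E-score), a modified Wilcoxon-Mann-Whitney statistic from -0.5 to +0.5, computed with the Universal PBM Analysis Suite. Scale: above 0.35 generally sequence-specific binding.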
row,Sequence,PBM E-score
1,AGGCGGAT,0.0922
2,GAAGCCAC,0.0166
3,AGGACCGC,0.397
4,AGGTTGTC,-0.204
5,AGCTTTAG,-0.226
6,TCTGCAGA,0.00207
7,CTAACTCC,0.288
8,CCATCTAA,-0.192
9,CGGAACTC,0.0793
10,CGCGGACC,0.319
11,CCCGGACC,0.185
12,TCGCCTCA,-0.162
13,TAGCCCGA,0.171
14,ACACTTAA,-0.117
15,GCGCCGAC,0.28
16,AAGCCCGT,0.417
17,TGGAATAA,-0.14
18,AGGCGGAG,0.356
19,AGGCTCTC,-0.369
20,ATAGCGCC,0.361
21,CGCGGCGC,0.318
22,ATACCGTA,0.259
23,ATATTCTG,0.0727
24,CCATCGCG,0.195
25,CCAGAAAA,-0.296

row,Sequence,PBM E-score
1,GGGCTATA,0.0715
2,GGGAATAC,0.302
3,CATACTGG,-0.062
4,AGCGGGGG,0.277
5,CACTACCC,-0.179
6,CACCGATG,0.357
7,AACGGGGA,0.288
8,GGCGGAAA,0.227
9,AATTGCCC,0.0559
10,AGCCCCGA,0.397
11,ATCGGCGA,0.272
12,CACCGATA,0.351
13,AAAAGCCT,-0.122
14,CGGTGTAA,0.438
15,AAGTGCGA,0.187
16,AGTGCTAA,-0.043
17,AGTCGGAG,0.302
18,CTCTTATC,-0.11
19,AATATATT,0.208
20,CTTCGGCA,0.209
21,AAATCCGT,0.281
22,CAGCGGGG,0.358
23,TCTGGGCA,0.115
24,ACCGCCTG,0.25
25,AGTCGTAG,-0.232

row,Sequence,PBM E-score
1,ATCGCCGA,0.387
2,CATCTAGG,-0.139
3,GGGACTGA,-0.172
4,ACACCGAC,0.466
5,AGGTTCTA,0.0114
6,AAAGTACG,0.00248
7,AGGTGTCC,-0.164
8,AGTAAAGA,0.143
9,CGACGGAC,0.368
10,ACCAAACG,0.0282
11,AGGCTCCG,0.246
12,AGTTCGGA,0.208
13,AAGTCCGG,0.43
14,ACCGCCAA,0.276
15,CACCGTCA,0.333
16,CTAGCGCC,0.172
17,GAGTCTGA,-0.308
18,TAGTGGCA,-0.0544
19,ATAATACG,0.153
20,TGTCCCAA,-0.0294
21,ATTGTCCA,-0.191
22,CCCGACAG,0.305
23,AGGCTATA,0.0655
24,AACGGTGT,0.425
25,CCTTTGCG,0.03

row,Sequence,PBM E-score
1,AGTGATAA,-0.0882
2,AAGGCCGA,0.46
3,AGCCGGCG,0.248
4,CTCCCCGA,0.225
5,CACCGCAC,0.357
6,CGGACATC,0.256
7,ATCCCGAC,0.39
8,ACCGACAG,0.363
9,CGGGGTTC,0.388
10,ACCTCCGT,0.302
11,CTTACTGA,-0.164
12,TACCGCGA,0.324
13,GGACCGAC,0.318
14,ACCGGGCT,0.38
15,CTGATTAC,-0.0945
16,AGCTAGGG,-0.0617
17,ATCCGACC,0.262
18,AGACTCCA,-0.139
19,ACGGTGCC,0.372
20,CGCTGATC,0.0743
21,AGCCGGCC,0.111
22,CAGGCATG,-0.111
23,ACCGGACT,0.376
24,ACCCGCCC,0.276
25,AAGTCTGC,-0.211

row,Sequence,PBM E-score
1,CCCACCGG,0.303
2,ACGTCGTC,-0.0716
3,CCTCTGAG,-0.141
4,GGGGGTCA,-0.125
5,GCTCGGAC,0.242
6,CGCGGTCC,0.356
7,AACGACGG,0.242
8,AAGTGCCA,-0.182
9,AACCGCAA,0.12
10,CTGTGCGA,-0.121
11,ACCGGTAA,0.326
12,AGTCGGAC,0.398
13,GGAGTTAA,0.398
14,AAAGTTTG,-0.169
15,CGGCTATA,0.367
16,ACGGCACA,0.0761
17,AGACCCCG,0.394
18,AGGCGCCA,0.041
19,GAACCATC,-0.135
20,CGTGCCGC,0.249
21,AAGCTCCG,0.429
22,CGACCCGA,0.117
23,GATCTAAC,-0.143
24,AGTGTTTA,-0.0504
25,AGGCCCGA,0.314

row,Sequence,PBM E-score
1,ACGGACCT,0.426
2,AATGGCAT,0.0389
3,GGTATTAA,0.404
4,GTCGGATA,0.371
5,AGAGGCGG,0.253
6,ATGAACCA,-0.252
7,CACGCCGC,0.293
8,GGGTGTTA,0.25
9,ACGCCGAT,0.35
10,CAAGCGGC,0.379
11,ATGCCGGG,0.287
12,GCCGCGGA,0.299
13,AGGTCCCA,-0.357
14,ACCGGGGG,0.286
15,GGGCATGA,-0.083
16,ATAGACCA,-0.188
17,AGTTCCGA,0.374
18,CTTGGGCA,-0.0874
19,GTCCGAAA,0.259
20,CTCCGGTA,0.316
21,AGCCCGCC,0.359
22,AGCAACCA,-0.068
23,AGTGAAGA,-0.155
24,CCCCGCCG,0.381
25,CCACATTC,-0.0853

row,Sequence,PBM E-score
1,ACACCGGA,0.402
2,TAGGACAA,-0.287
3,CCGGTGTA,0.366
4,CTCGGTGA,0.244
5,AGCGCCAC,0.162
6,CTAATCCC,0.354
7,GAGCGGTA,0.316
8,CACGCCCG,0.0876
9,ATACCGGC,0.304
10,GGTCTTAA,0.355
11,GCGGCACA,0.173
12,ATACCGTG,0.249
13,CGGAGACG,0.166
14,TACTAGCA,-0.277
15,AACCTCCC,-0.0946
16,CGGACCAG,0.0937
17,CGTGTAAC,0.134
18,AGCACGGG,0.199
19,GGCGGGGA,0.366
20,ATCGGTCC,0.396
21,CCAGCAGC,-0.12
22,ATAAGGGG,-0.0458
23,AACGCCCG,0.24
24,AACGCCTC,-0.064
